# Calls of active or inactive are those of the source.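 The calls were made as follows, unless noted: active = visual image review flags a hit and inhibition of aggregation exceeds 20%; inconclusive = visual hit but inhibition at or below 20%; inactive = no hit on visual image review.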
# Columns and labels:
# [1] = inhibitors of TNFa-induced NFkB p65 translocation, primary screen, imaging, HUVEC, MLSMR starter and 10KST1 sets (AID 438;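 active = inhibition above 20% together with a positive visual image hit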;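 also: compound added about 3h40 before a 20 min TNFalpha stimulation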;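 as to inhibition: signal is the nuclear over cytoplasmic p65 intensity ratio per well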); conditions: HUVEC TNFa-induced p65 nuclear translocation; cell count: measured here: nuclei count (cytotoxicity indicator), at 2.08 µM; inhibition: at 2 µM, stronger effect = higher value, 0% TNFa-plus-vehicle, 100% no-TNFa wells
# [2] = reduction of polyQ htt aggregates in cells – imaging, exon1htt(103Q)mCFP cells, high-content imaging, primary screen (AID 483); conditions: exon1htt(103Q)mCFP cell line, aggregate imaging, at 2 µM; inhibition of aggregation: stronger effect = higher value; nuclei count: measured here: cell count, toxicity;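 also: compound exposure lasted 3 days before fixation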;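 as to nuclei count: percent of the per-plate median nuclei count of sample wells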
# [3] = endothelial E-selectin expression blockers – imaging, HUVEC, immunofluorescence, MLSMR starter and 10KST1 sets, primary screen (AID 487;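 active = visually confirmed hit in the image check and inhibition above 20%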;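 as to inhibition: signal is fraction of cell area covered by stained E-selectin grains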;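 as to nuclei count: 100% = median nuclei count of all wells on the same plate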); conditions: HUVEC TNFalpha-induced E-selectin immunofluorescence imaging, at 2 µM; inhibition: stronger effect = higher value; nuclei count: measured here: cell number, toxicity
# [4] = target: Voltage-gated potassium channel subunit beta-2 (Rattus norvegicus) (UniProt P62483); experiment: inhibitors of rat Kvbeta2 reductase activity – biochemical, NADPH fluorescence, primary screen (AID 622;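 active = fluorescence slope higher than the sample average by over 3 SD, cut at about -0.22 in these data, passing the limit was not always enough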;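 also: slope of raw intensity against log time taken from 70 to 1610 s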); conditions: recombinant KvBeta, 4-cyanobenzaldehyde reduction, at 10 µM, stronger effect = higher value
# Sequence of Voltage-gated potassium channel subunit beta-2 (Rattus norvegicus) (P62483 whole entry, looked up): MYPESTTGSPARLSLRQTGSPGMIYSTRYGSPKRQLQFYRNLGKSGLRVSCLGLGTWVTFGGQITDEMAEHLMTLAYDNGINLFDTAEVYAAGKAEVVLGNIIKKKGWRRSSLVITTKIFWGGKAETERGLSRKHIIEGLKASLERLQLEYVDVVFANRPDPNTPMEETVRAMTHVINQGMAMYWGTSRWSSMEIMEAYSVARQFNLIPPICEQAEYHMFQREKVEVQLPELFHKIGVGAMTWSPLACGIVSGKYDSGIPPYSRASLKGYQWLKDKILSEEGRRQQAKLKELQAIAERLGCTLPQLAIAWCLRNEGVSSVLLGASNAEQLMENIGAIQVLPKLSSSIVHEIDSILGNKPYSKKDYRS
# [5] = target: Voltage-gated potassium channel subunit beta-2 (Rattus norvegicus) (UniProt P62483); experiment: enhancers of rat Kvbeta2 NADPH turnover – biochemical, NADPH fluorescence, primary screen (AID 623;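 active = NADPH fluorescence slope more negative than the mean of all samples by about 3 SD, 99.7% confidence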;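 also: fluorescence intensity change per second fitted from 20 to 320 s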); conditions: Recombinant KvBeta, NADPH fluorescence decrease slope, 10 min; at 10 µM; stronger effect = lower value
# [6] = target: Alpha-2C adrenergic receptor (Homo sapiens) (UniProt P18825); experiment: compounds altering alpha2C-coupled GIRK flux – cell-based, HEK293 alpha2C/GIRK1/2, thallium flux, primary screen (AID 624;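 active = fluorescence slope after compound addition differing from the mean of all screened samples at 99.7% confidence, in either direction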;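 also: slope of fluorescence ratio to pre-addition baseline per second over 15 to 24 s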); conditions: thallium flux BTC fluorescence, at 10 µM, actives lie on both sides
# Sequence of Alpha-2C adrenergic receptor (Homo sapiens) (P18825 whole entry, looked up): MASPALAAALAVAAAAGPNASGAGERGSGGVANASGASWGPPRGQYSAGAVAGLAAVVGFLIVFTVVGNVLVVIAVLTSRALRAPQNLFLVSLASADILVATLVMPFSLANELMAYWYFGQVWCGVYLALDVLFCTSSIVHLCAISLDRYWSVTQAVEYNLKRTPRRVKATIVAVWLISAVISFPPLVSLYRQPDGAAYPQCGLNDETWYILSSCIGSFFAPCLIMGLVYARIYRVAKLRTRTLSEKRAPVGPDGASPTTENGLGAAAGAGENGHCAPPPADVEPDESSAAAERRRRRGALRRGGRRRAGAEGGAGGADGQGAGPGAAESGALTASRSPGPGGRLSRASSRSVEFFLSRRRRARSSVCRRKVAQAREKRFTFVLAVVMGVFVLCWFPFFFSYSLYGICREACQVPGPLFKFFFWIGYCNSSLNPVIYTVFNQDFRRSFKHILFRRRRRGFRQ
# [7] = blockers of RIG-like receptor reporter activation – cell-based, Sendai virus stimulus, luciferase, 10K MLSCN set, TLR/RLR signaling modifier project, primary screen (AID 602276;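 active = inhibition at or above 50% at 10 µM; inactive = inhibition below 50%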;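 also: firefly luciferase from ISG56 promoter only with Renilla not read in this screen; 0% = Sendai virus plus DMSO and 100% = medium plus DMSO without virus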); conditions: HEK293 RL24 IRF3 luciferase reporter, at 10 µM, stronger effect = higher value
# [8] = TLR3 IRF3 reporter activation blockers – cell-based, poly I:C stimulus, luciferase, 10K MLSCN set, primary screen (AID 602277;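 active = inhibition of the reporter signal at or above 50%; inactive = inhibition below 50%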); conditions: HEK293-TLR3 RL24 IRF3 luciferase reporter, at 10 µM, stronger effect = higher value
Structure (SMILES),cell count [1],inhibition [1],inhibition of aggregation [2],nuclei count [2] [%],inhibition [3],nuclei count [3] [%],fluorescence slope [4],NADPH fluorescence slope [5],slope [6],inhibition [7],inhibition [8]
CCn1c(=O)c(C(=O)NCc2ccc(OC)cc2)c(O)c2ccccc21,685,12.5% (inactive),0.6% (inactive),101,33.9% (inactive),101,-0.353 (inactive),-2.5e-05 (inactive),0.00899 (inactive),14.7% (inactive),16.2% (inactive)
Cc1ccc(-c2cc(C(F)(F)F)n3nc(C(=O)N4CCCC4)cc3n2)cc1,336,5.5% (inactive),13.3% (inactive),107,-148% (inactive),127,-0.512 (inactive),-1.4e-05 (inactive),0.00691 (inactive),-0.996% (inactive),-25.5% (inactive)
Cc1cc(C(=O)NCCN2CCN(c3cccc(Cl)c3)CC2)n(-c2ccccc2)n1,647,5.5% (inactive),-25.2% (inactive),78.7,-50.5% (inactive),108,-0.531 (inactive),-2.8e-05 (inactive),0.00538 (inactive),16.7% (inactive),35% (inactive)
COc1ccc2ccccc2c1CN1CCN(C)CC1,441,-7.1% (inactive),-14.9% (inactive),93.7,-40.6% (inactive),123,-0.444 (inactive),-0.000107 (inactive),0.00594 (inactive),7.96% (inactive),27.9% (inactive)
O=C(Cn1cnc2c(cnn2-c2ccc(F)cc2)c1=O)N1CCCc2ccccc21,427,1.5% (inactive),2.1% (inactive),104,-61.6% (inactive),110,-0.628 (inactive),-5.2e-05 (inactive),0.00385 (inactive),11.3% (inactive),6.11% (inactive)
CCOC(=O)c1cc2c(=O)n3ccccc3nc2n(CC(C)C)c1=NC(=O)c1ccco1,659,-13.4% (inactive),6.2% (inactive),96.7,-49.4% (inactive),112,-0.532 (inactive),-5.6e-06 (inactive),0.00344 (inactive),2.77% (inactive),20.4% (inactive)
O=S(=O)(NC1CCCCC1NS(=O)(=O)c1ccc(F)cc1)c1ccc(F)cc1 (configuration not stated),334,5.3% (inactive),-1.8% (inactive),101,5.1% (inactive),112,-0.503 (inactive),-3.7e-06 (inactive),0.00507 (inactive),21.4% (inactive),26.6% (inactive)
CCOc1ccc2nc(SCC(=O)N3CCCCCC3)c(C#N)cc2c1,611,9.1% (inactive),-7.9% (inactive),98.1,-95.4% (inactive),150,-0.584 (inactive),-3.2e-05 (inactive),0.00304 (inactive),-1.31% (inactive),-24.8% (inactive)
CC1CN(S(=O)(=O)c2ccc(Cl)c(C(F)(F)F)c2)CC(C)O1 (configuration not stated),390,6.1% (inactive),-1.4% (inactive),105,0.5% (inactive),110,-0.31 (inactive),-4e-05 (inactive),0.0059 (inactive),7.15% (inactive),0.275% (inactive)
CCOc1ccccc1N(CC(=O)NC1CCCC1)C(=O)CCCC(=O)Nc1ccccn1,369,5.3% (inactive),24.9% (inactive),102,-20% (inactive),122,-0.63 (inactive),-2.4e-05 (inactive),0.00589 (inactive),5.25% (inactive),19.7% (inactive)
Cc1cc(Cl)ccc1OCC(=O)Nn1c(C)ccc1C,480,-4.9% (inactive),-6.4% (inactive),94.5,-16.2% (inactive),136,-0.525 (inactive),-3.9e-05 (inactive),0.00483 (inactive),11.6% (inactive),15.5% (inactive)
N#Cc1c(/N=C/c2cccs2)sc2c1CCCCC2,636,-14.8% (inactive),-34.1% (inactive),127,-14.2% (inactive),127,-0.598 (inactive),-2.1e-05 (inactive),0.0029 (inactive),30.4% (inactive),-5.24% (inactive)
Cc1nnc(SCC(=O)N(C(C)C)C(C)C)nc1C,430,7% (inactive),-8.2% (inactive),101,-106% (inactive),115,-0.599 (inactive),-3.9e-05 (inactive),0.00322 (inactive),6.7% (inactive),8.25% (inactive)
COc1ccccc1OCC(=O)NCC1CCCCC1,394,-28.2% (inactive),5.6% (inactive),108,28.4% (inactive),102,-0.413 (inactive),-2.9e-05 (inactive),0.00305 (inactive),-1.17% (inactive),-7.1% (inactive)
CCCCn1c(CN2CCN(c3ccccc3)CC2)nc2c1c(=O)n(C)c(=O)n2C,702,-11.5% (inactive),-3.7% (inactive),90.6,-17.7% (inactive),117,-0.542 (inactive),-4.7e-05 (inactive),0.00817 (inactive),1.46% (inactive),-8.66% (inactive)
COc1cc2c(cc1NC(=O)CN1CCN(S(=O)(=O)c3ccc(F)cc3)CC1)oc1ccccc12,583,-2.4% (inactive),-2.8% (inactive),95.8,-33.6% (inactive),88.8,-0.364 (inactive),1.3e-05 (inactive),0.0037 (inactive),2.2% (inactive),30.3% (inactive)
Cc1ccc(C)c(N2CCN(C(=O)CCCn3c(=S)[nH]c4cc5c(cc4c3=O)OCO5)CC2)c1,494,2.5% (inactive),-3.8% (inactive),109,-37.7% (inactive),114,-0.433 (inactive),1.2e-05 (inactive),0.00641 (inactive),0.122% (inactive),17.7% (inactive)
CCOC(=O)C1CCCN(c2c(Nc3ccc(C)c(C)c3)c(=O)c2=O)C1 (configuration not stated),613,9% (inactive),2.3% (inactive),104,-103% (inactive),131,-0.539 (inactive),6.2e-06 (inactive),0.00607 (inactive),-6.09% (inactive),32.9% (inactive)
COc1cc(CN2CCN(C(=O)CC(C)C)CC2)cc(OC)c1O,642,-11% (inactive),-4.6% (inactive),99.7,-52.5% (inactive),90.3,-0.583 (inactive),-2.8e-05 (inactive),0.00548 (inactive),5.89% (inactive),16% (inactive)
O=[n+]1c2c(n([O-])c3c1CCCC3)CCCC2,658,5.8% (inactive),-17.7% (inactive),109,54.7% (inactive),75.8,-0.399 (inactive),-6.5e-05 (inactive),0.00619 (inactive),11.8% (inactive),24% (inactive)
CCOC(=O)N1CCN(C(=O)c2ccc3c(=O)n(Cc4ccc(OC)cc4)c(=S)[nH]c3c2)CC1,475,-17% (inactive),45.2% (active),59.2,2.4% (inactive),88.2,-0.496 (inactive),-2.2e-05 (inactive),0.00659 (inactive),11.9% (inactive),10% (inactive)
COc1cc(C)nc(N2CCCC(C(=O)Nc3cccc(Cl)c3Cl)C2)n1 (configuration not stated),395,3.6% (inactive),-14.9% (inactive),109,-0.7% (inactive),103,-0.467 (inactive),-2.4e-05 (inactive),0.00338 (inactive),4.19% (inactive),21.4% (inactive)
O=C(O)c1cc2nc(-c3ccc(F)cc3)cc(C(F)(F)F)n2n1,435,4.9% (inactive),-0.7% (inactive),97.9,26.5% (inactive),110,-0.385 (inactive),-4.1e-05 (inactive),0.00272 (inactive),0.989% (inactive),19.6% (inactive)
Cc1cc(NC(=O)CCC(=O)N(CC(=O)NC2CCCC2)Cc2ccc(F)cc2)no1,402,0.8% (inactive),-35.1% (inactive),103,-48.3% (inactive),122,-0.421 (inactive),-3.6e-05 (inactive),0.00498 (inactive),14.9% (inactive),13.1% (inactive)
Cc1onc(-c2ccccc2Cl)c1C(=O)N1CCc2ccccc21,398,-1.3% (inactive),-6.4% (inactive),104,-43.1% (inactive),110,-0.405 (inactive),9.6e-06 (inactive),0.00452 (inactive),10.6% (inactive),34.8% (inactive)
CCOC(=O)c1c(C)[nH]c(C(=O)Cn2c(=O)oc3ccccc32)c1C,256,7.6% (inactive),17.3% (inactive),97.3,31.3% (inactive),98.7,-0.285 (inactive),-6.3e-06 (inactive),0.00653 (inactive),-8.59% (inactive),-12.4% (inactive)
CCOC(=O)c1c(-c2ccc(C)o2)csc1NC(=O)COC(=O)c1cccs1,478,-7.8% (inactive),10% (inactive),66.4,-41.5% (inactive),113,-0.403 (inactive),-5.7e-05 (inactive),0.00798 (inactive),7.28% (inactive),15.5% (inactive)
